In PubChem BioAssay AID651871 (Sanford-Burnham Center for Chemical Genomics, 2012) one finds activity (protection/inhibition) data, which are given here for 3 compounds.

Several values for one entry are separate records, joined by “and”; a condition that tells them apart may be missing. Identical values can stand only once.

In this test the test system is HL-1. The experiment in a line: cardiomyocyte survival under oxidative or metabolic stress – cell-based, panel, H9c2 and HL-1, ATP luminescence, set 2, SAR follow-up (AID 651871).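 Note: cells exposed to stressor for 2 h before ATP readout; reference of the scale not given here.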 As to conditions: H9c2/HL-1 cardiomyocytes, 2-deoxyglucose stress, with 2-deoxyglucose, run 12, at 79 µM (top of the series).
With `COc1ccc2c(c1OC)C(=O)N1c3ccccc3C(=O)N(Cc3cccc(Cl)c3Cl)C21` (stereo not drawn), the activity (protection/inhibition) was 65.5% and -16.5%.
`CCOC(=O)c1cccc(NC(=O)CNC(=O)c2cc(-c3cc(OC)c(OC)c(OC)c3)nc3ccccc23)c1`: the activity (protection/inhibition) worked out at 63.3%.
For the compound `COc1ccc2nc(-c3cc(OC)c(OC)c(OC)c3)cc(C(=O)NCC(=O)Nc3ccc(C(C)=O)cc3)c2c1`, the activity (protection/inhibition) was 62.5%.
